Source: PubChem (National Center for Advancing Translational Sciences (NCATS))
Sampled rows, rich in hits. Any-hit rate of the full collection: about 1.4%.
B2AR arrestin ag – agonists recruiting beta-arrestin to human beta2-adrenergic receptor; P07550; HTLA Tango cells, beta-arrestin recruitment, luciferase luminescence, 18 h; Potency, µM (doses to about 46.1 µM), most hits filed as activators; 44,000 tested, under 10 active; AID 1347077;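 note: potency is the fitted concentration of half-maximal effect; 0% = DMSO and full agonism = EC100 isoproterenol or metaproterenol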
Target sequence (P07550 whole entry, looked up): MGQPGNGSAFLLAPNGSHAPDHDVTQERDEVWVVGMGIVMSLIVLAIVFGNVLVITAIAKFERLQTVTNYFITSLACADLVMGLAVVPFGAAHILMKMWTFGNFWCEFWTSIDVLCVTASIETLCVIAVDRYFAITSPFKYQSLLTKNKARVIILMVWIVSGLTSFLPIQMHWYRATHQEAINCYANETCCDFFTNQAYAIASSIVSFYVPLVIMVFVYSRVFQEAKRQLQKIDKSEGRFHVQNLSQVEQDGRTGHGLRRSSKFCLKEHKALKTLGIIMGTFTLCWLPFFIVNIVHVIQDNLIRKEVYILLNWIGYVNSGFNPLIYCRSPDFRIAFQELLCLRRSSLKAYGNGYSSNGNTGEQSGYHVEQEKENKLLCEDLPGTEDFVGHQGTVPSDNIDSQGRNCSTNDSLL
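Tango cells expressing recombinant beta2-AR and beta-arrestin were treated with compounds (up to 46 microM titration) in DMEM with 1% FBS for 18 hr at 37 degrees C. Beta-arrestin recruitment drove tTA-dependent luciferase, read by luminescence; curves were fitted and classed.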
HTT-AS promoter – HTT-AS promoter activation | HEK293 HTT-AS promoter firefly luciferase reporter, 24 h; response scale: percent change from vehicle, -100% = no light | Potency, µM (top dose mostly 57.5 µM), for the others: at the highest dose activity change, positive = activation, hits mostly activators | 0.24% of 48,000 active | AID 1508624; note: potency is the fitted concentration of half-maximal effect; nearly all actives have a fitted effect of over 55% in size
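Firefly luciferase signal from promoter-reporter HEK293 cells was scaled between vehicle (0%) and zero RLU (-100%). Compounds were tested at final concentrations of up to 57.5 uM over 24 h at 37 degrees C. PTC124 at 50 uM final served as control inhibitor.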
TSG101-PTAP inh – blocks PTAP binding to human TSG101, validation; Q99816; Fluorescence polarization, FITC-PTAP peptide/Tsg101, 20 min; Potency, µM (highest dose often 115 µM), hits mostly inhibitors; 44,000 tested, under 10 active; AID 1347069; note: potency is the fitted concentration of half-maximal effect; 0% is about no effect
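Steps: Tsg101 binding domain (10 uM final) in HEPES pH 7.5/NaCl/Tween 20/EDTA/TCEP; add compound; add FITC-PTAP peptide (50 nM final); incubate 20 min r.t.; read polarization.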
GALC G270D act – enhancers of human galactocerebrosidase G270D mutant activity in cells | P54803 | 145M-Twi-hGALC-G270D cells, HMU-beta-Gal fluorescence, 48 h | Potency, µM (series often up to 57.5 µM), hits mostly activators | 0.1% of 45,000 active; note: potency is the fitted concentration of half-maximal effect; 0% is about no effect; nearly all actives have a fitted effect of over 65% in size
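qHTS, 1536-well; 145M-Twi-hGALC-G270D cells (WT line also made) in DMEM/F12 + 10% FBS; compound incubation on live cells; HMU-β-gal 0.1 mM final, pH 5.2, NaTC; carbonate stop; fluorescence increase = enhanced residual activity.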
GALK inh – inhibitors of human galactokinase (GALK) | P51570 | recombinant GALK, Kinase-Glo ATP luminescence, 1 h | Potency, µM (series often up to 57.5 µM), without a hit: at the highest dose activity, negative = inhibition, hits mostly inhibitors | 44,000 tested, under 10 active | AID 1347072;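 note: plate controls were full GALK reaction for no effect and reaction lacking GALK for full effect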
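Luminescent ATP-depletion readout (Kinase-Glo Plus, 10 min) after 1 h RT reaction of 5 nM GALK, 35 uM ATP, 100 uM galactose, pH 8.0 HEPES buffer. Decreased kinase activity scored as inhibition.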
HTT promoter inh – inhibits huntingtin promoter activity. HEK293 HTT promoter firefly luciferase reporter, 24 h. Potency, µM (highest dose often 57.5 µM), without a hit: at the top dose activity change, negative = inhibition, most hits filed as inhibitors. 0.93% of 48,000 active. AID 1508623; note: potency is the fitted concentration of half-maximal effect; nearly all actives have a fitted effect of over 50% in size
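HEK293 cells carrying firefly luciferase reporters were seeded at 2,500 per well in Opti-MEM and cultured for 24 h. They were then treated with compounds at up to 57.5 uM final for 24 h at 37 degrees C before Dual-Glo luminescence readout.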
Numbers without * were called inactive; i = inactive; ? = inconclusive; / = not tested or not shown; ! = repeats disagree; [ ] = remark or other dose. Calls come from the whole dose curve; as a rule, active = well fitted curve in the direction sought with a large enough effect; inconclusive = small, poorly fitted or top-dose-only effect, or another doubt; inactive = no such curve, though single readings can be large; an effect the other way counts as inactive or inconclusive.

SMILES	B2AR arrestin ag	HTT-AS promoter	TSG101-PTAP inh	GALC G270D act	GALK inh	HTT promoter inh
Cc1ccccc1-c1noc(-c2ccc(N3CCCC3)c([N+](=O)[O-])c2)n1	i	-77%	i	i	-12%	10µM*
Cc1ccc2nc(N3CCN(C(=O)C4CC4)CC3)sc2c1	i	?	i	i	-1%	44%
O=C(Nc1ccc(C(F)(F)F)cc1)c1cc(S(=O)(=O)NC2CCCCCC2)ccc1F	i	-75%	i	i	1%	28µM*
O=C(NCc1cccnc1)C(=O)NCC(c1cccnc1)N1CCN(c2ccc(F)cc2)CC1 (stereo unspecified)	i	-15%	i	i	3%	?
COc1ccc(OCc2ccc(-c3nc(C#N)c(NCc4ccccc4)o3)o2)cc1	i	6%	i	i	-1%	24%
COc1ccc2oc(=O)c(-c3nc4ccc(C)cc4[nH]3)cc2c1	i	8%	i	i	-5%	22%
CN(C)c1ccc(Nc2nc(N)n(C(=O)c3c(F)cccc3F)n2)cc1	/	24µM*	/	/	/	21%
O=C(NCCc1ccccc1)C(=O)NCC(c1cccnc1)N1CCN(c2ccc(F)cc2)CC1 (stereo unspecified)	i	-49%	i	i	-1%	14µM*
COc1ccccc1OCc1nc(-c2cccc(C)c2)no1	i	10µM*	i	i	3%	69%
O=C(Nc1cccc(Cl)c1)c1c(NC(=O)C(F)(F)F)sc2c1CCCC2	i	-94%	i	i	-1%	1.8µM*
CCc1nn(CC(=O)N(C)Cc2ccccc2)c(=O)c2cc3sccc3n12	i	-28%	i	?	-4%	-12%
CC(C)c1ccc(NC(=O)N2CCN(c3ccc(Cl)c(Cl)c3)CC2)cc1	i	-42%	i	i	11%	32µM*
Cc1cccc(N2CCN(C(=O)c3ccc4nc(N5CCC(C)CC5)sc4c3)CC2)c1C	i	-75%	i	i	2%	2.5µM*
O=C(NCc1ccc2c(c1)CCN2C(=O)c1ccccc1)Nc1cccc(C(F)(F)F)c1	i	-46%	i	i	2%	22µM*
CC(Oc1ccc(Br)cc1)C(=O)Nc1ncn[nH]1 (stereo unspecified)	i	-7%	i	i	8%	-7%
CCOC(=O)C1CCN(C(=O)CN2c3ccc(C(C)C)cc3-c3ccccc3S2(=O)=O)CC1	i	12%	i	i	0%	9%
O=C(N/N=C/c1ccccc1O)c1ccncc1	/	-16%	/	i	/	-25%
Cn1c(-c2ccc(S(=O)(=O)N3CCCC3)cc2)csc1=Nc1ccc(Cl)c(Cl)c1	i	-74%	i	i	0%	5µM*
CN1CCN(C(=O)c2ccc3c(c2)N(Cc2ccc(C(F)(F)F)cc2)C(=O)c2ccccc2S3)CC1	i	-20%	i	i	-1%	-22%
Cc1ccccc1-c1noc(-c2ccc(N3CCN(C)CC3)c([N+](=O)[O-])c2)n1	i	-70%	i	i	-18%	2.2µM*
CCN1CCN(CCCNC(=O)c2cnn(-c3ccccc3Cl)c2C2CCN(C(=O)OC(C)(C)C)CC2)CC1	i	-13%	i	i	1%	-14%
Cc1ccc(-n2c(=O)c3c4c(sc3n(Cc3ccccc3F)c2=O)CCC4)cc1C	i	-8%	i	i	7%	-12%
Cc1ccc2nc(-c3ccc(NC(=O)C(F)(F)F)cc3)sc2c1	i	-10%	i	14µM*	1%	-18%
O=C(Nc1ccc(C(F)(F)F)cc1)c1cc(S(=O)(=O)NC2CCCCC2)ccc1F	i	-39%	i	i	-2%	?
CCc1nnc(NC(=O)c2nc(SCc3ccccc3C)ncc2Cl)s1	i	-12%	i	i	-1%	-7%
CCC(=O)Nc1ccc(-c2nc3ncccc3o2)cc1C	i	11µM*	i	i	-14%	31%
